# Assay outcomes: PubChem BioAssay, several laboratories
# This is a sample that favours compounds with a hit; in the whole collection about 2.6% have one here.
# TROY NFkB inh: TROY signaling inhibition; 0.98% of 360,000 active; Q293 LMP1-TROYcd NF-kB luciferase reporter, 4 h; inhibition, % at 10 µM;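 active means compounds whose plate-normalised and pattern-corrected inhibition of the luciferase reporter signal at the single screening dose is 50% or more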
# LGR2 antag: blocks bursicon-induced cAMP signaling via Drosophila LGR2; HEK293 LGR2, CRE-luciferase, bursicon-stimulated, 4 h; inhibition, % at 9.99 µM; 0.35% of 380,000 active;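 active means drop in luminescence signal, shown as inhibition above about 50% in the replicate tests, limit read from the data, passing the limit was not always enough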;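 further: agonist challenge used bursicon conditioned medium at about half maximal strength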
# LMP1 NFkB inh: inhibitors of Epstein-Barr LMP1-induced NF-kappaB reporter; 0.69% of 350,000 active; LMP1-induced NF-kappaB luciferase reporter cells, luminescence; inhibition, % at 12.5 µM; in the data active means inhibition above about 41%;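 further: 0% = neutral control wells and 100% = reference inhibitor control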
# HSP90 refold inh: inhibitors of HSP90 luciferase refolding in rabbit reticulocyte lysate | inhibition, % at 5.6 µM | luciferase refolding luminescence, 3 h | 0.91% of 290,000 active;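 active means inhibition above the screen-wide mean plus 3 SD, computed separately per campaign, cut at about 16% in these data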;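 further: 0% = DMSO wells and 100% = 60 µM geldanamycin wells; inhibitors lower the luminescence because luciferase stays unfolded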
# TWEAK Fn14 block: inhibitors of TWEAK-Fn14 interaction signaling; inhibition, % at 10 µM; 2% of 360,000 active; AID 1159606; TWEAK-stimulated Fn14 reporter cells, luciferase luminescence, 8 h; in the data active means inhibition above about 50%
# aDG glyco up: increases alpha dystroglycan glycosylation. Pro5-aDG cells, alpha-DG glycosylation AlphaScreen (IIH6); 0% Pro5, 100% B10-LARGE cell signal. activation, % at 10 µM. 0.22% of 360,000 active. AID 624168;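 active means activation of at least 8% versus controls, or a plate z-score of at least 8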;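 further: Pro5 are CHO cells carrying HIG-tagged alpha-DG that lacks glycosylation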
# Starred values were filed as active, the others as inactive; u = inconclusive; x = not tested or not shown.
SMILES,TROY NFkB inh,LGR2 antag,LMP1 NFkB inh,HSP90 refold inh,TWEAK Fn14 block,aDG glyco up
COc1ccc(OC)c(NC(=O)c2cnc3n(c2=O)CCS3)c1,-26,-11,-16,-1,8,0
Cc1cc(C(=O)COC(=O)C23CC4CC(CC(O)(C4)C2)C3)c(C)n1-c1c(C)n(C)n(-c2ccccc2)c1=O,1,-6,2,1,-20,0
CN1CCN(C(=O)CCS(=O)(=O)c2cc3c(cc2Cl)NC(=O)CO3)CC1,3,-12,8,0,12,0
C[C@H]1CN([C@@H](C)CO)C(=O)c2cc(C3=CCCC3)cnc2O[C@H]1CN(C)S(=O)(=O)c1cn(C)cn1,x,8,x,x,x,x
COc1cccc(NC(=O)c2nc(S(C)(=O)=O)ncc2Cl)c1,53*,1,-5,-3,74*,0
CCCOc1ccccc1N/C(N)=N/c1nc(C)cc(C)n1,-3,-8,4,0,3,0
O=C(Nc1cccc(C(F)(F)F)c1)Nc1ccc(N2CCCC2)c(S(=O)(=O)Nc2ccccc2Cl)c1,41,12,22,0,80*,0
O=Nc1ccc(NO)c2ccccc12,36,-18,-43,x,71*,1
COc1ccc(CN2C[C@H](C)[C@@H](OC)CN(C)C(=O)c3cc(NC(C)=O)ccc3OC[C@@H]2C)cc1,x,5,x,x,x,x
CCc1cc(-c2[nH]ncc2-c2ccc(OC)cc2)c(O)cc1O,49,36,10,1,64*,0
O=C(Nc1ccc(Cl)cc1)Nc1nnc(-c2ccncc2)s1,41,u,20,6,81*,0
CC1CN(C(=O)CCC(=O)NCc2ccccc2)c2cc(Cl)ccc2O1 (stereo not drawn),-3,-12,-1,67*,20,0
Cc1ccc(NCCC(=O)c2cccs2)cc1C,28,-103,-53,8,24,0
Cc1nnc(NC(=O)c2sc3nc(-c4cccs4)cc(C(F)(F)F)c3c2N)s1,60*,-2,-1,2,74*,0
CC(C)(C)NC(=O)CN(Cc1ccccc1)S(=O)(=O)c1ccccc1,4,34,0,-1,54*,0
O=c1c2[nH]c3cccc(Cl)c3c2ncn1CCN1CCCCC1,-6,-21,-2,0,-5,0
CCOc1cccc(/C=N/Nc2ccc(S(=O)(=O)N(CC)CC)cn2)c1O,8,30,57*,-5,-11,2
CCCNC(=O)C[C@@H]1C[C@@H]2c3cc(NS(=O)(=O)c4ccccc4)ccc3O[C@@H]2[C@H](CO)O1,x,-2,x,x,x,x
Cc1ccc2nc(-c3ccccc3)oc(=O)c2c1,-13,-11,-2,-3,108*,0
CC1(C)N=C(N)N=C(N)N1c1ccc(CCCCc2ccccc2)cc1,21,43,54*,x,40,0
Cc1cccc(NC(=O)c2onc3c2CCCC3)n1,52*,77*,31,28*,80*,0
CCCCCCOC(=O)Cc1c(C)nc(N)[nH]c1=O,-8,-5,-3,-5,56*,0
Oc1ccc(N=Nc2ccc3c(c2)OCCO3)c2cccnc12,76*,-41,60*,7,5,-1
C[C@H](CO)N1C[C@H](C)[C@@H](CN(C)Cc2ccncc2)Oc2ncc(C#Cc3ccncc3)cc2C1=O,x,-4,x,x,x,x
CCOc1ccccc1/C=N/n1nnnc1N,-10,-12,9,3,74*,0
SMILES,TROY NFkB inh,LGR2 antag,LMP1 NFkB inh,HSP90 refold inh,TWEAK Fn14 block,aDG glyco up
O=C(Nc1ccc(S(=O)(=O)N2CCc3ccccc32)cc1)c1ccc2c(c1)OCO2,1,x,-23,0,58*,1
O=C1C(=Cc2ccc(F)cc2)CCc2ccccc21,27,-13,x,x,70*,0
Cc1nn(C(=O)c2c(-c3ccccc3)noc2C)c(C)c1N=Nc1cc(C(F)(F)F)cc(C(F)(F)F)c1,68*,-7,-2,6,21,0
CCOC(=O)c1[nH]cnc1N=Nc1c(O)ccc2ccccc12,-25,5,47*,-2,13,1
Cc1cc(C)c(C(CC(=O)c2cccs2)C(C#N)C#N)c(C)c1 (stereo not drawn),-24,x,-47,-3,66*,0
COc1ccc2c3c([nH]c2c1)[C@H](CO)N(C(=O)CN(C)C)CC31CCN(C(=O)c2cccnc2)CC1,x,-1,x,x,x,x
Cn1c(=Nc2ccc(N3CCOCC3)cc2)ccc2ccccc21,x,x,8,-3,72*,3
C=CS(=O)(=O)c1ccc(Oc2ccc(S(=O)(=O)C=C)cc2)cc1,63*,102*,u,14,102*,0
CCOC(=O)c1c(-c2ccccc2)csc1NC(=O)CSc1nc(N)cc(N)n1,44,-8,-17,-1,86*,1
O=C(CNC(=S)N(Cc1ccccc1F)C1CCCCC1)NCCN1CCOCC1,-3,10,-2,-4,-8,0
Cc1ccc(NC(=O)CSc2nn(-c3ccccc3)c(=S)s2)cc1S(=O)(=O)N(C)C,49,23,17,2,79*,3
O=[N+]([O-])c1ccc(N2CCN(Cc3ccccc3)CC2)s1,-7,-9,-2,2,12,0
COc1cc(OC)c(C(=O)O/N=C(\N)c2ccccn2)cc1OC,-26,-19,7,-5,-24,0
COc1cc(OC)c(OC)cc1/C=C/C(=O)c1ccc(NS(=O)(=O)c2ccc(C)cc2)cc1,36,25,11,-1,62*,0
COc1cccc(NC(=O)N2C[C@H](O)COC[C@@H]3O[C@@H](CC(=O)NCCCN4CCOCC4)CC[C@H]32)c1,x,0,x,x,x,x
CCc1ccc(/C=C2\SC(=S)N(CCCC(=O)Nc3ccc(C(=O)O)cc3)C2=O)cc1,12,-1,37,-1,-27,0
O=[N+]([O-])c1ccc(NN=Cc2cccc(O)c2)nc1,-30,-63,-14,x,16,0
O=C(/C=C/c1c[nH]c2ccccc12)c1ccccc1,-102,-70,-34,-4,30,0
CC(=O)Nc1sc(N/N=C/c2ccccc2)nc1-c1ccc(C)cc1,-48,-29,-1,0,18,0
FC(F)(F)c1cccc(-c2nc3nc(Cl)c(Cl)nc3[nH]2)c1,34,16,19,4,64*,0
COc1cc(NC(=O)c2cc(-c3ccc4c(c3)OCO4)on2)cc(OC)c1OC,5,3,-1,1,36,0
O=C(CCc1ccc(O)cc1)c1c(O)cc(O)cc1O,-31,3,0,x,-3,0
C[C@H](CO)N1C[C@H](C)[C@H](CN(C)Cc2ccc(-c3ccccc3)cc2)Oc2c(NC(=O)Nc3ccc(C(F)(F)F)cc3)cccc2C1=O,x,-1,x,x,x,x
